Measured values: the supplement of paper PMC4237247
Counter-ions that a name gives are not always drawn.

Each compound was assayed on HeLa (assay: percent cells in G2/M phase; higher = more G2/M arrest). Details: 10 µM; 20 h.
Description: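 HTS of 79,827 drug-like compounds at 10 uM. HeLa cells in 384-well plates were treated for 20 h, fixed, stained with Vybrant DyeCycle Green and scanned on an Acumen eX3 cytometer to give per-well cell cycle profiles (% cells in each phase). The plate Z' was 0.51. Only hits are listed: G1 hits >4 SD and S hits >5 SD from the mean.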

Point of comparison: `O=C(COc1ccc(Cl)cc1)NC(Cc1c[nH]c2ccccc12)C(=O)O` (configuration not stated) (hit class: G1-phase inhibitor), “percent cells in G2/M phase” value 20.6%. Against it:
- C[C@@H]1CCC[C@H](C)N1NC(=O)c1ccc(Cl)c(S(N)(=O)=O)c1 [Clopamide] (hit class: G1-phase inhibitor) — lower, 15.9%
- c1ccc2c(c1)Nc1nc3ccccc3nc1O2 (hit class: G1-phase inhibitor) — higher, 21.4%
- COc1[nH]c2ccccc2c1C=NO (hit class: S-phase inhibitor) — lower, 12.8%
- O=C1c2c(O)ccc(O)c2C(=O)c2c(NCCNCCO)ccc(NCCNCCO)c21 [Mitoxantrone dihydrochloride] (hit class: G1-phase inhibitor) — lower, 0.73%
- Cc1cc(N2CCCCC2)c(F)cc1[N+](=O)[O-] (hit class: S-phase inhibitor) — higher, 22.3%
- COc1ccc(CSc2nncn2N)cc1 (hit class: S-phase inhibitor) — lower, 15.1%
- Cc1cc([N+](=O)[O-])ccc1NCc1ccc(F)c(F)c1 (hit class: G1-phase inhibitor) — lower, 18.3%
- COc1ccc(C(=O)c2coc3ccc(OC)cc3c2=O)cc1 (hit class: G1-phase inhibitor) — lower, 19%
- COc1c(C)c2c(c(O)c1C/C=C(\C)CCC(=O)O)C(=O)OC2 [Mycophenolic acid] (hit class: S-phase inhibitor) — higher, 28.6%
- C[C@@H]1C[C@H]2[C@@H]3C[C@H](F)C4=CC(=O)C=C[C@]4(C)[C@@]3(Cl)[C@@H](O)C[C@]2(C)[C@H]1C(=O)COC(=O)C(C)(C)C [Clocortolone pivalate] (hit class: S-phase inhibitor) — higher, 30.1%
- Cn1c(SCc2ccccc2)nc2ccccc2c1=O (hit class: S-phase inhibitor) — lower, 15.4%
- Nc1ccn([C@H]2CC[C@@H](CO)O2)c(=O)n1 [Zalcitabine] (hit class: S-phase inhibitor) — higher, 29.8%
- CCN(CC)Cc1c(O)ccc2c(=O)c(-c3ccccc3)coc12 (hit class: S-phase inhibitor) — lower, 17%
- Cc1ccc(-c2cc(-c3ccccc3Cl)[nH]n2)c(O)c1 (hit class: G1-phase inhibitor) — lower, 17.1%
- CC[C@@H](C(=O)[C@@H](C)[C@@H](O)[C@H](C)CCc1ccc(C)c(O)c1C(=O)O)[C@H]1O[C@](CC)([C@H]2CC[C@](O)(CC)[C@H](C)O2)C[C@@H]1C [Lasalocid sodium salt] (hit class: G1-phase inhibitor) — lower, 16.8%
- CC(=O)C1=C(O)C(=O)N(CC(=O)O)C1c1ccccc1F (configuration not stated) (hit class: S-phase inhibitor) — lower, 12.9%
